These results are taken from PubChem BioAssay.

Calls of active or inactive are those of the source.

The nature of test [1]: E. coli DRC41 culture turbidity changes, primary screen, E. coli filamentation inducer project, strain DRC41, OD650, 48 h (AID 1152).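 Also: E. coli MC1000 strain DRC41 lacking acrAB efflux pump and sulA.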 The note with it: E. coli DRC41 (acrAB sulA), higher = more signal, called active from +8 up or from −8 down.
Test [2] is described as follows: small-molecule binders of probe aLefty1, primary screen, biochemical, small-molecule microarray, 635/667 nm fluorescence (AID 1153).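 Also: score merges spot fluorescence with signal-to-noise ratio from the scanned slide images.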 The note with it: higher = more signal.
Test [3] is described as follows: PSAC antagonists in infected red cells, primary screen, cell-based, P. falciparum Indochina, OD700, 1 h (AID 1154). The note with it: P. falciparum Indochina infected RBC osmotic lysis, higher = more signal, called active from +8 up or from −8 down.
The nature of test [4]: PSAC antagonists in infected red cells, primary screen, cell-based, P. falciparum Indochina, OD700, 2 h (AID 1155).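 Also: lysis reports solute entry through the parasite surface anion channel PSAC; channel blockers reduce lysis of infected cells.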 The note with it: P. falciparum Indochina infected erythrocytes, osmotic lysis OD700; higher = more signal, called active from +8 up or from −8 down.
A short description of test [5]: osmotic lysis modulators in infected erythrocytes, primary screen, PSAC antagonist project, cell-based, P. falciparum Indochina, OD700, 3 h (AID 1156). The note with it: higher = more signal, called active from +8 up or from −8 down.
The nature of test [6]: PSAC antagonists in infected red cells, primary screen, cell-based, P. falciparum Indochina, OD700, 18 h (AID 1157). The note with it: P. falciparum Indochina infected erythrocytes, osmotic lysis OD700, 18 h; higher = more signal, called active from +8 up or from −8 down.
The nature of test [7]: modulators of S6 phosphorylation in cells, primary screen, cell-based, A549, cytoblot, luminescence, serum-stimulated (AID 1158).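 Also: serum-stimulated A549 lung adenocarcinoma cells; signal is phosphorylated S6 detected by cytoblot immunostaining with HRP secondary.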 The note with it: A549 phospho-S6 cytoblot, 5 h, higher = more signal.
For test [8], the target named is NADPH oxidase 2 (Homo sapiens) (UniProt P04839). Put plainly: NOX2-dependent H2O2 signal modulators, primary screen, NOX inhibitor project, cell-based, HEK293-NOX2, PMA-stimulated, Amplex Red fluorescence (AID 1159). Also: test concentration not given here. The note with it: 45 min, higher = more signal, called active from +8 up or from −8 down.
The target of test [9] is NADPH oxidase 4 (Homo sapiens) (UniProt Q9NPH5). The test is described as follows: NOX4-dependent H2O2 signal modulators, primary screen, NOX inhibitor project, cell-based, HEK293-NOX4, tetracycline-induced, Amplex Red fluorescence (AID 1160). The note with it: 45 min, higher = more signal, called active from +8 up or from −8 down.
The target in test [10] is NADPH oxidase 5 (Homo sapiens) (UniProt Q96PH1). Put plainly: NOX5-dependent H2O2 signal modulators, primary screen, NOX inhibitor project, cell-based, HEK293-NOX5, Amplex Red fluorescence (AID 1161). The note with it: HEK293-NOX5, ionomycin, 45 min, higher = more signal.
Test [11] is described as follows: A549 cell viability effects, profiling panel, calcein-AM fluorescence, 48 h, basal (AID 1162). Also: test concentration not given here. The note with it: higher = more signal.
The nature of test [12]: adipocyte viability effects, profiling panel, cell-based, 3T3-L1 adipocytes, calcein-AM fluorescence, 48 h, basal (AID 1163). Also: test concentration not given here. The note with it: 3T3-L1 adipocytes viability, higher = more signal.
Test [13] can be described thus: HepG2 cell viability effects, profiling panel, calcein-AM fluorescence, 48 h, basal (AID 1164). Also: test concentration not given here. The conditions noted are these: higher = more signal.
Test [14] in a line: MM1S cell viability effects, profiling panel, calcein-AM fluorescence, 48 h, basal (AID 1165).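 Also: viability of MM1S multiple myeloma cells under basal unstimulated conditions; test concentration not given here.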 The note with it: higher = more signal.
The nature of test [15]: basal RPMI8226 viability, no added stimulus, profiling panel, cell-based, calcein-AM fluorescence, 48 h, PK04 Diversity Set (AID 1166).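 Also: cells grown under basal conditions without added stimulus; test concentration not given here.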 The conditions noted are these: RPMI8226 myeloma viability, higher = more signal.
The nature of test [16]: basal HepG2 mitochondrial membrane potential changes, profiling panel, cell-based, JC-1 fluorescence, 24 h, 100 nL compound (AID 1167). Also: test concentration not given here. The conditions noted are these: higher = more signal.
Test [17] is described as follows: basal 3T3-L1 adipocyte mitochondrial potential changes, profiling panel, cell-based, JC-1 fluorescence, 3T3-L1 adipocytes, 24 h, 100 nL compound (AID 1168). Also: test concentration not given here. The conditions noted are these: JC-1 mitochondrial fluorescence, higher = more signal, called active from +8 up or from −8 down.
Test [18] in a line: basal RPMI8226 mitochondrial membrane potential changes, profiling panel, cell-based, JC-1 fluorescence, 24 h, 100 nL compound (AID 1169). Also: test concentration not given here. The conditions noted are these: RPMI8226 myeloma, JC-1 mitochondrial potential fluorescence, higher = more signal.
The nature of test [19]: basal MM1S mitochondrial membrane potential changes, profiling panel, cell-based, JC-1 fluorescence, 24 h, 100 nL compound (AID 1170). Also: test concentration not given here. The conditions noted are these: higher = more signal.
The nature of test [20]: A549 lung cancer cell viability effects, profiling panel, resazurin fluorescence, 24 h, PK04 Diversity Set (AID 1171). Also: test concentration not given here. The conditions noted are these: higher = more signal, called active from +8 up or from −8 down.

Chain of NADPH oxidase 2 (Homo sapiens) (P04839 whole entry, looked up): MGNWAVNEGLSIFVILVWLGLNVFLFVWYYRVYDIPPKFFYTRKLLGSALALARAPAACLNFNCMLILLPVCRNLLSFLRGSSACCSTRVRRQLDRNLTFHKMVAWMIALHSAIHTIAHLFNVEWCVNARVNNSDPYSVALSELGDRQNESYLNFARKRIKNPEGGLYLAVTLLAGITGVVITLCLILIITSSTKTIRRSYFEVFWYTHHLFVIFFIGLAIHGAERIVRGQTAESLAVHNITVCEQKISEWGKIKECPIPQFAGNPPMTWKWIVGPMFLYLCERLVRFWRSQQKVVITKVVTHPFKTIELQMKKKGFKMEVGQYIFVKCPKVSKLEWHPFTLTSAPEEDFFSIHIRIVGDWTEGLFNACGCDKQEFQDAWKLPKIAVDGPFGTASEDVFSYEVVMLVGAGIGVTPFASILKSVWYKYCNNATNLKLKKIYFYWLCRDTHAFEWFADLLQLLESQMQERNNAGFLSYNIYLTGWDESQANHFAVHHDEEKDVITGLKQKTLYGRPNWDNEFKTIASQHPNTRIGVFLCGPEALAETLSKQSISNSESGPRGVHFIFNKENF
Chain of NADPH oxidase 4 (Homo sapiens) (Q9NPH5 whole entry, looked up): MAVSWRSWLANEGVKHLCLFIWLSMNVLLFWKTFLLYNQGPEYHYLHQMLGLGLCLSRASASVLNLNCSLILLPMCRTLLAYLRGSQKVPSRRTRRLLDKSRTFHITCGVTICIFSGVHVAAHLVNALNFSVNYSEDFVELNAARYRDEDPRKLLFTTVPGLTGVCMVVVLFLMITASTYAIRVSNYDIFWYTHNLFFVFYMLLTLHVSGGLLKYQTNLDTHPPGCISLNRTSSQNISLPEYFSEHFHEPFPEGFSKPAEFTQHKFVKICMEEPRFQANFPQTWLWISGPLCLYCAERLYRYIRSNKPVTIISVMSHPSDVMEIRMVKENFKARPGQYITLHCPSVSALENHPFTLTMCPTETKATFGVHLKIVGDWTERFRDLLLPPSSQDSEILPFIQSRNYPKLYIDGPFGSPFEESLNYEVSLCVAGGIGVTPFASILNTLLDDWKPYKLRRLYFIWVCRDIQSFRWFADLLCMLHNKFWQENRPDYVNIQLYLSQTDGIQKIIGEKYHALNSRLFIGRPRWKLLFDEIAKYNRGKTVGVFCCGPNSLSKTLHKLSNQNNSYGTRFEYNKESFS
Chain of NADPH oxidase 5 (Homo sapiens) (Q96PH1 whole entry, looked up): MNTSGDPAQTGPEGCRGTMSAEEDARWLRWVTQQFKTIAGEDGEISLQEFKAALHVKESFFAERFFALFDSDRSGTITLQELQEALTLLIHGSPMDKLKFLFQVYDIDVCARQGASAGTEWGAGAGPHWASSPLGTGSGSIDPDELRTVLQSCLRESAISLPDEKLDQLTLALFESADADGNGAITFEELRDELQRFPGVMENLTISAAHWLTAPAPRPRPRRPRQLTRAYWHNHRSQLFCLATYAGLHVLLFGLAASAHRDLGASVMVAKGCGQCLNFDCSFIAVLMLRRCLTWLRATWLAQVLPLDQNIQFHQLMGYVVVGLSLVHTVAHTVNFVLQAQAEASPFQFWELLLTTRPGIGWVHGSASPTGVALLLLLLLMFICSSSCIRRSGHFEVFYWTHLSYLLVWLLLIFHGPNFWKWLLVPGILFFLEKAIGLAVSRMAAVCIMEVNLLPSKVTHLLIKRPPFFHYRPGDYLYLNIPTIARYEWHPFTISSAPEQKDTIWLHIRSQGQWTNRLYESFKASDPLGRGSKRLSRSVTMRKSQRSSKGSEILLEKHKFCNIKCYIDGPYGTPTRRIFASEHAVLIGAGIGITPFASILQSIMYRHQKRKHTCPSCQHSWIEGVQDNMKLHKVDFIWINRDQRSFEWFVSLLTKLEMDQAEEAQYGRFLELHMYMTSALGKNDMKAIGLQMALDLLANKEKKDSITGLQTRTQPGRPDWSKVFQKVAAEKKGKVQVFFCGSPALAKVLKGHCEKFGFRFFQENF

As to `COC(=O)[C@@]1(Cc2ccccc2)N=C(c2ccc(OCCCO)cc2)O[C@H]1c1ccccc1N=[N+]=[N-]`, the z-score was 0.388 (inactive) in [1]; 29.2 (active) in [3]; 24.1 (active) in [4]; 1.79 (inactive) in test [5]; 5.76 (inactive) in test [6]; 0.661 in test [7]. For the same compound, the z-score in [8] is -2.01 (inactive); in [9], 0.373 (inactive); in test [10] it was -1.06; in [11] it was 0.119; in [12], 0.113; in test [13], -2.06. For the same compound, the z-score in test [14] is -3.35; in test [15], -4.04; in test [16], 1.12; in test [17] it was -0.528 (inactive); in test [18], -1.11; in test [19] it was -0.896. In addition, the z-score in test [20] is -1.83 (inactive). The same compound displayed a composite z-score in test [2] of 0.129.

In the case of `CC(C)NC(=O)[C@@H]1c2ccccc2C(=O)N(Cc2ccccc2)[C@H]1c1ccc(CO)cc1`, the z-score is -0.355 (inactive) in test [1]; 1.36 (inactive) in test [3]; 0.573 (inactive) in [4]; 1.65 (inactive) in test [5]; 0.351 (inactive) in test [6]; 0.0506 in [7]. For the same compound, the z-score is -0.767 (inactive) in test [8]; 0.333 (inactive) in test [9]; -1.66 in test [10]; 0.831 in [11]; -0.46 in test [12]; -0.116 in test [13]. Also, the z-score is -1.42 in test [14]; -0.238 in test [15]; 0.681 in test [16]; -1.5 (inactive) in test [17]; 0.00231 in [18]; -0.0636 in test [19]. Also, the z-score in test [20] is 0.748 (inactive). Further, the composite z-score in test [2] was determined as 0.108.

Take `C=CC[C@@]1(C(=O)NCC(O)CO)N=C(c2ccc(OCCCO)cc2)O[C@@H]1c1ccccc1N=[N+]=[N-]` (stereo not given in full): the z-score is 1 (inactive) in [1]; 34.8 (active) in [3]; 27.8 (active) in [4]; 3.23 (inactive) in test [5]; 6.75 (inactive) in test [6]; 1.58 in test [7]. The z-score in test [8] is -2.45 (inactive); in test [9] it was 0.918 (inactive); in test [10] it was -2.74; in test [11], -0.112; in test [12], 1.37; in test [13], -0.805. Moreover, the z-score in test [14] was -0.494; in [15], -1.14; in test [16], 0.582; in [17] it was -0.343 (inactive); in [18], -0.164; in test [19] it was -1.17. For the same compound, the z-score in [20] is 0.695 (inactive). Further, in test [2], the composite z-score was 0.18.

Turning to `CCOC(=O)C[C@H]1[C@H](OC(=O)Cc2ccc3c(c2)OCO3)[C@@H](NC(=O)c2ccc(-c3ccccc3)cc2)c2cc(OCCCO)ccc2N1C(=O)c1ccccc1`, the z-score in [1] is 2.36 (inactive); in [3], 8.3 (active); in test [4] it was 1.63 (inactive); in [5], -0.825 (inactive); in [6] it was 0.505 (inactive); in [7] it was -0.0321. For the same compound, the z-score in test [8] was -0.588 (inactive); in test [9], 0.674 (inactive); in test [10], 1.8; in test [11], 1.8; in test [12], 0.127; in test [13], 1.66. Also, the z-score is -0.262 in test [14]; 0.0317 in [15]; 3.09 in [16]; -0.288 (inactive) in test [17]; 0.965 in test [18]; -0.0178 in [19]. For the same compound, in test [20], the z-score is 0.328 (inactive). Also, in [2], the composite z-score is -0.122.

Consider `[N-]=[N+]=NCc1ccccc1[C@@H]1OC(c2ccc(OCCCO)cc2)=N[C@]1(Cc1ccccc1N=[N+]=[N-])C(=O)NCc1ccccc1`, for which the z-score is -2.95 (inactive) in test [1]; 21.8 (active) in test [3]; 4.97 (inactive) in test [4]; 3.79 (inactive) in test [5]; 1.33 (inactive) in test [6]; -0.33 in test [7]. Further, the z-score was -0.654 (inactive) in test [8]; 0.0734 (inactive) in [9]; 0.235 in [10]; 0.103 in [11]; 0.0085 in [12]; -0.829 in [13]. Also, the z-score was -0.466 in test [14]; 0.22 in [15]; 1.47 in test [16]; -0.385 (inactive) in test [17]; -0.749 in test [18]; -1.37 in test [19]. Moreover, the z-score in test [20] is -0.234 (inactive). For the same compound, the composite z-score in test [2] stood at 0.639.

On to `C=CC[C@@H](OC(=O)Nc1ccc(OC)cc1)c1ccc(O)c2ccccc12`, for which the z-score in [1] was 0.122 (inactive); in test [3], 3.63 (inactive); in test [4], 0.661 (inactive); in [5], -0.335 (inactive); in test [6], 0.279 (inactive); in [7], 0.229. In addition, the z-score in test [8] is -6.06 (inactive); in test [9], -1.69 (inactive); in test [10], -0.308; in test [11], -0.28; in test [12], 0.316; in test [13], -2. The z-score in test [14] is -2.96; in test [15], -4.3; in test [16], -3.28; in [17] it was -1.55 (inactive); in test [18], -0.992; in [19], -2.18. The z-score in test [20] was -0.67 (inactive). The composite z-score in test [2] is -0.0615.
